Bioassay records: PubChem BioAssay, National Center for Advancing Translational Sciences (NCATS)
In the library only some 5.7% were active in any assay of this set; here they are far more common.
HT1080 IDH1KD tx: HT-1080 IDH1 knockdown cell toxicity (counter line); HT-1080 IDH1 knockdown viability, ATP luminescence, 48 h; Potency, µM (series often up to 46.1 µM), without a hit: at the top dose activity, negative = toxicity, hits mostly cytotoxic; 360,000 tested, 2% active;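 note: 0% = DMSO wells and -100% = cell-free medium wells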
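Cytotoxicity counter-line: IDH1KD HT-1080, 48 h, CellTiter-Glo. Curves classed by r2, magnitude and activity.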
KB-3-1 tox: KB-3-1 parental cell cytotoxicity; KB-3-1 viability, CellTiter-Glo ATP luminescence, 72 h; Potency, µM (top dose mostly 46.1 µM), actives largely listed as cytotoxic; 400,000 tested, 1.4% active; AID 1347075; note: nearly all actives have a fitted effect of over 60% in size
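KB-3-1 parental drug-naive adenocarcinoma cells in DMEM/10% FBS, incubated 72 h at 37 C with pin-transferred compounds across a concentration series. Viability by CellTiter-Glo luminescence; concentration-response curves fitted after normalization.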
HT1080-NT tox: kills 2HG-producing HT-1080-NT fibrosarcoma cells | AID 686970 | Potency, µM (doses to about 46.1 µM), for the others: top-dose activity, negative = less viability, most hits filed as cytotoxic | 360,000 tested, 1.6% active | HT-1080-NT fibrosarcoma viability, CellTiter-Glo ATP luminescence, 48 h;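 note: NT is the 2HG producing partner of a matched IDH1 knockdown line; 0% = DMSO-treated cells and -100% = media-only wells without cells; nearly all actives have a fitted effect of over 55% in size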
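Luminescent CellTiter-Glo readout after 48 hours of compound exposure at 37 degrees C defined viability of HT-1080-NT cells. Activity was normalized to DMSO wells and cell-free media wells; concentration-response curves were fitted and assigned curve classes.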
KB-V1 MDR tox: kills drug-selected multidrug resistant KB-V1 cells. AID 1347076. 400,000 tested, 3.4% active. KB-V1 MDR cells viability, CellTiter-Glo, 72 h. Potency, µM (series often up to 46.1 µM), actives largely listed as cytotoxic; note: nearly all actives have a fitted effect of over 60% in size
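KB-V1, DMEM (no phenol red) + 10% FBS; cpd pin-transferred, titration series; 72 h, 37 degrees C; CellTiter-Glo, luminescence. Data normalized, curve-fit.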
Numbers without * were called inactive; i = inactive; u = inconclusive; x = no result given; ! = not active in a repeat; [ ] = remark or other dose. Calls come from the whole dose curve; as a rule, active = well fitted curve in the direction sought with a large enough effect; inconclusive = small, poorly fitted or top-dose-only effect, or another doubt; inactive = no such curve, though single readings can be large; an effect the other way counts as inactive or inconclusive. Unless noted, % is set by controls: 0 for no effect and ±100 for the full control effect; potency is the fitted concentration of half-maximal effect.

SMILES | HT1080 IDH1KD tx | KB-3-1 tox | HT1080-NT tox | KB-V1 MDR tox
CCC(=O)[C@@H](C)[C@@H](OC(C)=O)[C@H](C)C[C@@H](C)[C@H]1OC(=O)C[C@@]2(O)CC=C(C)C(O2)C(C)=CCCC[C@H](O[C@H]2C[C@@H](OC(N)=O)[C@H](OC(C)=O)[C@@H](C)O2)C=C[C@H](C)C[C@H]1C | 1% | 1.3µM* | -5% | i
CN(C)Cc1csc(NC(=O)Nc2ccccc2-c2ccccc2)n1 | u | i | u | i
CC(C)(C)n1nnnc1C(c1cc2ccccc2o1)N(Cc1ccccc1)Cc1ccccc1 (stereo not drawn) | u | u | -9% | 21µM*
CCn1cc(C(=O)N2CCN(c3cccc(Cl)c3)CC2)c2cc(OC)c(OC)cc2c1=O | u | u | u | 21µM*!
Cc1csc(C)[n+]1CCC1CCCCC1 | x | u | x | i
CCCCCCCCN=C1NC(=O)CS1 | 5% | u | 4% | 13µM*
Cc1nnnn1/C(=C\c1ccccc1)C(=O)OCC(=O)NC1CCCCC1 | 18µM* | i | u | i
CC(Sc1nnc(-c2cccs2)n1-c1ccccc1)C(=O)NCc1ccc2c(c1)OCO2 (stereo not drawn) | -1% | i | -1% | 8.2µM*
O=C(NCCC1=CCCCC1)c1c(O)nc2ccccn2c1=O | -25% | i | u | u
Cc1ccc(S(=O)(=O)N2CCN(c3nc(N(C)c4cc(Cl)ccc4O)nc4ccccc34)CC2)cc1 | 10% | x | 8% | x
Cc1[nH]nc2nc(SCC(=O)NCCC3=CCCCC3)n(-c3ccc(Br)cc3)c(=N)c12 | u | u | 21µM* | i
Cc1cc2c(c(C)nn2-c2ccccc2)c(=O)o1 | 0% | i | 5% | i
COC(=O)c1cc(O)cc(OC)c1C(=O)c1c(O)cc(C)cc1O | -8% | i | -4% | i
O=C(O)CSc1cc(C(F)(F)F)nc(-c2ccccn2)n1 | -3% | i | -3% | i
Cn1c(NCc2ccc3occc3c2)nc2cc(-c3ccc(F)cc3)sc2c1=O | -29% | i | 14% | i
N#CC1=C(N)N(c2ccc(Br)cc2)C2=C(C(=O)CCC2)C1c1cccnc1 (stereo not drawn) | u | i | 13µM* | i
CCc1ccc(NC(=O)c2ccc(F)c(S(=O)(=O)N(CC)c3ccccc3)c2)cc1 | u | i | -24% | i
CCCSc1nc2c(c(=O)[nH]1)C(c1ccc(O)c(OCC)c1)CC(=O)N2 (stereo not drawn) | x | i | x | i
CCOC(=O)C1CCN(C(=O)C2CCN(S(=O)(=O)c3cc(Cl)ccc3Cl)CC2)CC1 | -27% | i | 8% | 23µM*
CCOC(=O)[C@]12CCC=C1N(Cc1ccc(Cl)cc1Cl)C(=O)[C@H](CC(=O)N1CCN(C(=O)c3ccco3)CC1)C2 | u | i | -13% | 10µM*
COc1cc(NS(=O)(=O)c2ccc(Br)cc2)c(OC)cc1NC(=O)c1ccco1 | 0% | i | -2% | 8.2µM*
Cc1cccc(N2CCN(C(=O)C3CCN(S(=O)(=O)c4ccc5c(c4)oc(=O)n5C)CC3)CC2)c1C | x | i | x | i
Cc1ccc(/C=N\Nc2cn[nH]c(=O)c2Cl)cc1 | -10% | 7.1µM* | 1% | u
CCc1cccc(NC(=O)c2oc3ccc4c(c3c2C)C(=O)CC(C)(C)O4)c1 | x | i | x | i
Cc1nc2ccccc2c(=O)n1/N=C/c1cn[nH]c1-c1ccccc1 | -10% | u | -10% | i
SMILES | HT1080 IDH1KD tx | KB-3-1 tox | HT1080-NT tox | KB-V1 MDR tox
Cc1cc(C(=O)Nc2cnn(Cc3ccc(Cl)cc3Cl)c2)no1 | -29% | i | -13% | 13µM*
C#CCN(C[C@@H]1[C@@H](OC(=O)NC2CC2)[C@@H](OC(=O)NC2CC2)Cn2c(=O)n(CCCCCC)c(=O)n21)S(=O)(=O)c1ccc(C)cc1 | -14% | i | -19% | i
O=C1N=C(N2CCN(c3ccccc3)CC2)SC1Cc1ccccc1 (stereo not drawn) | -4% | i | -1% | 16µM*
Cc1cc(C)nc(SC2CC(=O)N(c3ccc(C)c(C)c3)C2=O)n1 (stereo not drawn) | 16µM* | u | u | u
Cc1nc(C)c(C(=O)NCc2ccccc2Cl)o1 | -1% | u | 0% | 21µM*
C[C@H](O)[C@@H]1C(=O)N2CCc3c([nH]c4ccccc34)[C@@H]2C[C@@H]1N(C)C(=O)Nc1cc(Cl)cc(Cl)c1 | u | u | 16µM* | i
CC(=O)c1cnc2c(-c3ccccc3)cnn2c1C | 12% | u | 18% | 21µM*
N#C/C(=C\c1c(N2CCCCCC2)nc2ccccn2c1=O)C(=O)NCc1ccco1 | 0% | i | 5% | i
CCn1c(SCC(=O)N2CCCCC2C)nc2ccsc2c1=O (stereo not drawn) | -21% | i | 5% | i
CC(=O)Nc1cccc(-c2ccnc3c2CC(C(=O)NCc2cccc(Cl)c2)O3)c1 (stereo not drawn) | u | u | u | i
CCOc1ccc(-c2noc(CCCC(=O)NC3CCCC3)n2)cc1OC | -6% | i | 1% | 8.2µM*
O=C(c1ccc(Cl)cc1)C1CCN(Cc2ccccc2)CC1 | -5% | i | -4% | i
COc1cc(C(=O)NCCOc2cc(C)cc(C)c2)c(Br)c(OC)c1OC | -21%[9.24 µM] | i | u | 10µM*
CCOc1ccc(-n2c(SC)nc3c(c2=O)SCC3)cc1 | -4% | i | 0% | i
Cc1nc(N2CCN(Cc3ccccc3)CC2)nc2c1C(=O)CC(C)C2 (stereo not drawn) | -19% | i | -4% | 21µM*
CN(C=O)c1cc([N+](=O)[O-])ccc1OCc1ccccc1 | 24% | i | 20% | 18µM*
Cc1cc(=O)n(Cc2ccccc2Cl)c2c1c(C)nn2-c1ccccc1 | x | i | x | i
COC(=O)C[C@@H]1CC[C@@H](NS(=O)(=O)c2cccc(OC)c2)[C@@H](CO)O1 | 21% | i | 16% | i
Cc1cc(C)cc(NC(=O)CSc2ccc(-c3cccs3)nn2)c1 | -28% | i | -19% | i
CC(OC(=O)c1ccccc1OCCOc1ccccc1)C(=O)Nc1ccc(Br)cc1 (stereo not drawn) | x | i | x | i
CN(C(=O)COC(=O)c1ccc2ccccc2n1)C1CCCCC1 | -5% | i | -3% | i
COc1cc(OC)cc(-c2cc3cc4c(cc3cn2)OCO4)c1 | 0.58µM* | u | 0.92µM* | u
CCOC(=O)CSc1c(-c2cccs2)[nH]c2ccccc12 | u | u | 18µM* | u
Cc1ccc(Nc2nc(-c3ccc(S(=O)(=O)N4CCOCC4)cc3)cs2)cc1Cl | 16µM* | i | 23µM* | u
COc1ccc(C2C(C#N)=C(N)N(c3sc4c(c3C#N)CCCC4)C3=C2C(=O)CC(C)(C)C3)cc1 (stereo not drawn) | -1% | i | 2% | 5.8µM*
CCN1CCc2c(sc(NC(=O)c3ccc(S(=O)(=O)N(CCOC)CCOC)cc3)c2C(N)=O)C1 | x | i | x | i
CC1(C)CC(=O)c2cc(C(=O)Nc3ccc(Cl)cc3)c(=O)[nH]c2C1 | x | i | x | i
N#CC1=C(N)NC(SCC(=O)O)=C(C#N)C12CCCC2 | 18% | i | 10% | u
